# Reference: PubChem BioAssay AID1159580 (chemical genetic matrix, 2015)
# Among all 5,500 compounds or so, about 2,000 (36%) were called active. About 18% were inconclusive and are not listed. This is one part of the list. Values without a mark were called inactive. Rule as the data show it: active = normalized growth mostly below about 0.91 (no sharp cut-off); inconclusive = no clear call, values can overlap the other calls; inactive = mostly above about 0.92.
# Assay: chemical genetic growth profiling, strain panel (AID 1159580);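 also: tested at 20 µM; growth read once vehicle control cultures reached saturation at 30 °C; 1 = growth at the plate median or of vehicle wells; lower values mean less growth of the strain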
# Conditions: S. cerevisiae deletion strains, growth OD
# [1] = locus YHR030C, strain SLT2, stronger effect = lower value
# [2] = locus YHR079C, strain IRE1, stronger effect = lower value
# [3] = locus YJL095W, strain BCK1, stronger effect = lower value
# [4] = locus YJR066W, strain TOR1, stronger effect = lower value
# [5] = locus YLR113W, strain HOG1, stronger effect = lower value
# [6] = locus YNL183C, strain NPR1, stronger effect = lower value
# [7] = locus YOR231W, strain MKK1, stronger effect = lower value
# [8] = locus YPL256C, strain CLN2, stronger effect = lower value
compound,measurement,setting,value
CO/N=C(/C(=O)NC1C(=O)N2C(C(=O)OCOC(=O)C(C)(C)C)=C(/C=C\c3scnc3C)CSC12)c1csc(N)n1 (centres undefined),normalized growth,"locus YAL021C, strain ccr4, stronger effect = lower value",0.974
same,normalized growth,"locus YAL026C, strain drs2, stronger effect = lower value",1.01
same,normalized growth,"locus YAL030W, strain snc1, stronger effect = lower value",0.992
same,normalized growth,"locus YBL061C, strain skt5, stronger effect = lower value",1
same,normalized growth,"locus YBR009C, strain hhf1, stronger effect = lower value",0.98
same,normalized growth,"locus YBR023C, strain chs3, stronger effect = lower value",1
same,normalized growth,"locus YBR171W, strain sec66, stronger effect = lower value",1
same,normalized growth,"locus YBR231C, strain swc5, stronger effect = lower value",0.965
same,normalized growth,"locus YBR279W, strain paf1, stronger effect = lower value",1
same,normalized growth,"locus YCL011C, strain gbp2, stronger effect = lower value",1
same,normalized growth,"locus YCL016C, strain dcc1, stronger effect = lower value",1
same,normalized growth,"locus YCL069W, strain vba3, stronger effect = lower value",0.999
same,normalized growth,"locus YCR088W, strain abp1, stronger effect = lower value",0.999
same,normalized growth,"locus YDL005C, strain med2, stronger effect = lower value",0.999
same,normalized growth,"locus YDL040C, strain nat1, stronger effect = lower value",1
same,normalized growth,"locus YDR001C, strain nth1, stronger effect = lower value",1.01
same,normalized growth,"locus YDR069C, strain doa4, stronger effect = lower value",1.01
same,normalized growth,"locus YDR137W, strain rgp1, stronger effect = lower value",1.03
same,normalized growth,"locus YDR159W, strain sac3, stronger effect = lower value",0.902
same,normalized growth,"locus YDR195W, strain ref2",0.96
same,normalized growth,"locus YDR297W, strain sur2, stronger effect = lower value",1.01
same,normalized growth,"locus YDR334W, strain swr1, stronger effect = lower value",0.989
same,normalized growth,"locus YDR335W, strain msn5, stronger effect = lower value",1.01
same,normalized growth,"locus YDR392W, strain spt3, stronger effect = lower value",0.906
same,normalized growth,"locus YEL003W, strain gim4, stronger effect = lower value",0.995
same,normalized growth,"locus YEL037C, strain rad23, stronger effect = lower value",0.988
same,normalized growth,"locus YEL061C, strain CIN8 (second series), stronger effect = lower value",0.985
same,normalized growth,"locus YER015W, strain faa2, stronger effect = lower value",0.988
same,normalized growth,"locus YER016W, strain bim1, stronger effect = lower value",1.03
same,normalized growth,"locus YER111C, strain swi4, stronger effect = lower value",0.986
same,normalized growth,"locus YER155C, strain BEM2 (second series), stronger effect = lower value",0.875
same,normalized growth,"locus YFR010W, strain ubp6, stronger effect = lower value",0.998
same,normalized growth,"locus YGL167C, strain pmr1, stronger effect = lower value",1
same,normalized growth,"locus YGL173C, strain kem1, stronger effect = lower value",1
same,normalized growth,"locus YGL227W, strain vid30, stronger effect = lower value",1.03
same,normalized growth,"locus YGL240W, strain doc1, stronger effect = lower value",0.976
same,normalized growth,"locus YGL253W, strain hxk2, stronger effect = lower value",1.01
same,normalized growth,"locus YHR013C, strain ard1, stronger effect = lower value",1
same,normalized growth,"locus YHR027C, strain rpn1, stronger effect = lower value",1
same,normalized growth,[1],1.05
same,normalized growth,[2],1.04
same,normalized growth,"locus YHR142W, strain chs7, stronger effect = lower value",1.02
same,normalized growth,"locus YJL092W, strain hpr5, stronger effect = lower value",0.995
same,normalized growth,"locus YJL095W, strain BCK1 (second series), stronger effect = lower value",0.994
same,normalized growth,[3],1.01
same,normalized growth,"locus YJL115W, strain asf1, stronger effect = lower value",1
same,normalized growth,"locus YJL129C, strain trk1, stronger effect = lower value",1.01
same,normalized growth,"locus YJL154C, strain vps35, stronger effect = lower value",0.996
same,normalized growth,"locus YJL164C, strain tpk1, stronger effect = lower value",0.989
same,normalized growth,"locus YJL166W, strain qcr8, stronger effect = lower value",1
same,normalized growth,"locus YJL187C, strain SWE1, stronger effect = lower value",1
same,normalized growth,[4],1.01
same,normalized growth,"locus YKL160W, strain elf1, stronger effect = lower value",1
same,normalized growth,"locus YKR026C, strain gcn3, stronger effect = lower value",0.994
same,normalized growth,"locus YKR091W, strain srl3, stronger effect = lower value",0.993
same,normalized growth,"locus YLL001W, strain dnm1, stronger effect = lower value",0.953
same,normalized growth,"locus YLL026W, stronger effect = lower value",0.996
same,normalized growth,"locus YLL041C, strain sdh2, stronger effect = lower value",0.997
same,normalized growth,"locus YLR027C, strain aat2, stronger effect = lower value",1
same,normalized growth,[5],0.962
same,normalized growth,"locus YLR221C, strain rsa3, stronger effect = lower value",0.994
same,normalized growth,"locus YLR258W, strain gsy2, stronger effect = lower value",1.01
same,normalized growth,"locus YLR262C, strain YPT6 (second series), stronger effect = lower value",0.992
same,normalized growth,"locus YLR320W, strain mms22, stronger effect = lower value",0.955
same,normalized growth,"locus YLR342W, strain FKS1, stronger effect = lower value",1.01
same,normalized growth,"locus YLR357W, strain rsc2, stronger effect = lower value",0.942
same,normalized growth,"locus YLR370C, strain arc18, stronger effect = lower value",0.991
same,normalized growth,"locus YLR384C, strain iki3, stronger effect = lower value",1.02
same,normalized growth,"locus YML120C, strain ndi1, stronger effect = lower value",0.995
same,normalized growth,"locus YMR058W, strain fet3, stronger effect = lower value",0.991
same,normalized growth,"locus YMR125W, strain sto1, stronger effect = lower value",0.981
same,normalized growth,"locus YMR129W, stronger effect = lower value",0.992
same,normalized growth,"locus YMR205C, strain PFK2, stronger effect = lower value",0.99
same,normalized growth,"locus YMR231W, strain pep5, stronger effect = lower value",0.994
same,normalized growth,"locus YNL071W, strain lat1, stronger effect = lower value",0.999
same,normalized growth,[6],0.981
same,normalized growth,"locus YNL209W, strain ssb2, stronger effect = lower value",1.01
same,normalized growth,"locus YNL248C, strain rpa49, stronger effect = lower value",1.01
same,normalized growth,"locus YNL322C, strain KRE1 (second series), stronger effect = lower value",0.984
same,normalized growth,"locus YNR049C, strain mso1, stronger effect = lower value",0.991
same,normalized growth,"locus YOR001W, strain rrp6, stronger effect = lower value",0.973
same,normalized growth,"locus YOR070C, strain gyp1, stronger effect = lower value",1
same,normalized growth,"locus YOR080W, strain dia2, stronger effect = lower value",0.996
same,normalized growth,"locus YOR083W, strain WHI5, stronger effect = lower value",0.95
same,normalized growth,"locus YOR106W, strain vam3, stronger effect = lower value",1.01
same,normalized growth,[7],1.01
same,normalized growth,"locus YOR265W, strain rbl2, stronger effect = lower value",0.998
same,normalized growth,"locus YOR270C, strain vph1, stronger effect = lower value",1.04
same,normalized growth,"locus YOR290C, strain snf2, stronger effect = lower value",1.01
same,normalized growth,"locus YPL051W, strain arl3, stronger effect = lower value",1.01
same,normalized growth,"locus YPL078C, strain atp4, stronger effect = lower value",0.998
same,normalized growth,"locus YPL106C, strain sse1, stronger effect = lower value",1.01
same,normalized growth,"locus YPL240C, strain hsp82, stronger effect = lower value",1
same,normalized growth,[8],1.03
Cc1cc2nc3c(Cl)c(O)c4ccccc4c3nc2cc1C,normalized growth,"locus YAR019C, strain CDC15, stronger effect = lower value",0.966
same,normalized growth,"locus YBL105C, strain PKC1, stronger effect = lower value",0.961
same,normalized growth,"locus YBR135W, strain CKS1, stronger effect = lower value",0.949
same,normalized growth,"locus YBR136W, strain MEC1, stronger effect = lower value",0.965
same,normalized growth,"locus YBR160W, strain CDC28, stronger effect = lower value",0.96
same,normalized growth,"locus YDL017W, strain CDC7, stronger effect = lower value",0.965
same,normalized growth,"locus YDL028C, strain MPS1, stronger effect = lower value",0.959
same,normalized growth,"locus YDL101C, strain DUN1, stronger effect = lower value",0.981
same,normalized growth,"locus YDL108W, strain KIN28, stronger effect = lower value",0.954
same,normalized growth,"locus YDL132W, strain cdc53, stronger effect = lower value",0.966
same,normalized growth,"locus YDL214C, strain PRR2, stronger effect = lower value",0.818
same,normalized growth,"locus YDR052C, strain DBF4, stronger effect = lower value",0.953
same,normalized growth,"locus YDR054C, strain cdc34, stronger effect = lower value",0.965
same,normalized growth,"locus YDR226W, strain ADK1, stronger effect = lower value",0.949
same,normalized growth,"locus YDR477W, strain SNF1, stronger effect = lower value",0.634 (active)
same,normalized growth,"locus YER123W, strain YCK3, stronger effect = lower value",0.766
same,normalized growth,"locus YER133W, strain GLC7, stronger effect = lower value",0.87
same,normalized growth,"locus YFL009W, strain cdc4, stronger effect = lower value",0.969
same,normalized growth,"locus YFL029C, strain CAK1, stronger effect = lower value",0.946
same,normalized growth,"locus YFR003C, strain YPI1, stronger effect = lower value",0.962
same,normalized growth,"locus YFR019W, strain FAB1, stronger effect = lower value",0.887
same,normalized growth,"locus YFR028C, strain CDC14, stronger effect = lower value",0.958
same,normalized growth,"locus YGR040W, strain KSS1, stronger effect = lower value",0.724
same,normalized growth,"locus YGR052W, strain FMP48, stronger effect = lower value",0.722
same,normalized growth,"locus YGR092W, strain DBF2, stronger effect = lower value",0.487
same,normalized growth,[1],0.55 (active)
same,normalized growth,[2],0.805
same,normalized growth,"locus YHR082C, strain KSP1, stronger effect = lower value",0.737
same,normalized growth,"locus YHR205W, strain SCH9, stronger effect = lower value",0.666
same,normalized growth,"locus YIL147C, strain SLN1, stronger effect = lower value",0.958
same,normalized growth,[3],0.749
same,normalized growth,"locus YJL128C, strain PBS2, stronger effect = lower value",0.944
same,normalized growth,"locus YJL157C, strain FAR1, stronger effect = lower value",0.778
same,normalized growth,"locus YJR016C, strain ILV3, stronger effect = lower value",0.955
same,normalized growth,"locus YJR066W, strain TOR1 (second series), stronger effect = lower value",0.64
same,normalized growth,[4],0.559
same,normalized growth,"locus YKL048C, strain ELM1, stronger effect = lower value",0.737 (active)
same,normalized growth,"locus YKL067W, strain YNK1, stronger effect = lower value",0.786
same,normalized growth,"locus YKL101W, strain HSL1, stronger effect = lower value",0.829
same,normalized growth,"locus YKL193C, strain SDS22, stronger effect = lower value",0.972
same,normalized growth,"locus YKL203C, strain TOR2, stronger effect = lower value",0.766
same,normalized growth,[5],0.877
same,normalized growth,"locus YLR133W, strain CKI1, stronger effect = lower value",0.679 (active)
same,normalized growth,"locus YLR403W, strain SFP1, stronger effect = lower value",0.663
same,normalized growth,"locus YML070W, strain DAK1, stronger effect = lower value",0.852
same,normalized growth,"locus YMR001C, strain CDC5, stronger effect = lower value",0.959
same,normalized growth,"locus YMR205C, strain PFK2 (second series), stronger effect = lower value",0.726 (active)
same,normalized growth,"locus YMR277W, strain FCP1, stronger effect = lower value",0.961
same,normalized growth,"locus YNL006W, strain LST8, stronger effect = lower value",0.974
same,normalized growth,"locus YNL020C, strain ARK1, stronger effect = lower value",0.617 (active)
same,normalized growth,"locus YNL161W, strain CBK1, stronger effect = lower value",0.971
same,normalized growth,[6],0.739
same,normalized growth,"locus YNL207W, strain RIO2, stronger effect = lower value",0.961
same,normalized growth,"locus YNL222W, strain SSU72, stronger effect = lower value",0.955
same,normalized growth,"locus YOL078W, strain AVO1, stronger effect = lower value",0.962
same,normalized growth,"locus YOL136C, strain PFK27, stronger effect = lower value",0.838
same,normalized growth,"locus YOR061W, strain CKA2, stronger effect = lower value",0.43 (active)
same,normalized growth,"locus YOR119C, strain RIO1, stronger effect = lower value",0.831
same,normalized growth,[7],0.829
same,normalized growth,"locus YOR329C, strain SCD5, stronger effect = lower value",0.97
same,normalized growth,"locus YPL031C, strain PHO85, stronger effect = lower value",0.643 (active)
same,normalized growth,"locus YPL153C, strain RAD53, stronger effect = lower value",0.68
same,normalized growth,"locus YPL204W, strain HRR25, stronger effect = lower value",0.646 (active)
same,normalized growth,"locus YPL209C, strain IPL1, stronger effect = lower value",0.976
same,normalized growth,[8],0.869
same,normalized growth,"locus YPR025C, strain CCL1, stronger effect = lower value",0.957
same,normalized growth,"locus YPR106W, strain ISR1, stronger effect = lower value",1.01
same,normalized growth,"locus YPR111W, strain DBF20, stronger effect = lower value",0.976
same,normalized growth,"strain NNK1, stronger effect = lower value",0.966
same,normalized growth,"strain TSCII, stronger effect = lower value",0.963
